Six1-Eya2 inh = blocks human Six1 binding to Eya2 | Q15475+O00167 | activity change, % (test concentration not listed) | 0.56% of 360,000 active | AlphaScreen GST-Six1/His-Eya2 binding, biochemical; active compounds read low
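Homogeneous AlphaScreen proximity assay pairing GST-Six1 with His-tagged Eya2 (added as 5X mix: 250 nM and 500 nM) in 50 mM Tris pH 8.0, 300 mM NaCl, 1 mM TCEP. Glutathione donor and nickel acceptor beads; 1 h, 37 °C, dark.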
CtBP-E1A inh = blocks the CtBP interaction with E1A. AlphaScreen GST-E1A/His-CtBP binding, 1536-well; active compounds read low. activity change, % (test concentration not listed). 0.49% of 340,000 active. AID 651724
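GST-E1A and His-tagged CtBP (125 nM each as 5X stock) were preincubated with pin-transferred compound for 2 h at 37 °C in the dark, then glutathione donor and nickel acceptor beads were added for 1 h before AlphaScreen reading.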
JMJD2E inh = JMJD2E (human) inhibition | JMJD2E catalytic domain, FDH-coupled NADH fluorescence (FDH is formaldehyde dehydrogenase) | Potency, µM (top dose mostly 57.1 µM), hits mostly inhibitors | 1.6% of 230,000 active; active = well fitted inhibition curve with a large enough effect, not every such curve was filed as active; inconclusive = small, poorly fitted or top-dose-only effect, or another doubt; inactive = no such curve, though single readings can be large or run the other way; also: nearly all actives have a fitted effect of over 50% in size
Target sequence (B2RXH2 1-337 limits assumed): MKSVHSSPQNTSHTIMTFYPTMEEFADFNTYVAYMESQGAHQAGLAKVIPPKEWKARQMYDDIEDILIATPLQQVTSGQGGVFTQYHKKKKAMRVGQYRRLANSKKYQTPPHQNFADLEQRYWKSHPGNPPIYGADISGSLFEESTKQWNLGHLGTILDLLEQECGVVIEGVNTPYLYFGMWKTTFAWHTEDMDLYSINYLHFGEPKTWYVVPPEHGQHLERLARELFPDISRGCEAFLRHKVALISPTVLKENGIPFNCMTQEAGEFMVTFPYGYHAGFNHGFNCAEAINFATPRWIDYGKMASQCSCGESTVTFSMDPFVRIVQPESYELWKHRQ
hERG WT inh = blocks the wildtype human KCNH2 potassium channel | activity change, % at 1.84 µM | Q12809 | U2OS, BacMam KCNH2, thallium flux FluxOr; active compounds read low | 0.37% of 340,000 active;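 active = maximum activity change below -70%; inconclusive = maximum activity change between -70% and -50%; inactive = maximum activity change above -50%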
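U2OS cells were transduced with wild-type KCNH2 virus (2.03 x 10^8 / mL) for 4 h at room temperature, then cultured overnight at 37 C. Thallium flux was read with FluxOr dye. Rate constants were normalized to DMSO controls.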
KCNH2 3.1 block = blocks the human KCNH2 3.1 channel isoform | U2OS KCNH2 3.1, thallium flux FluxOr; active compounds read low | activity change, % (tested at about 1.8 µM) | 0.95% of 340,000 active | AID 720553;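 active = maximum activity change below -70%; inconclusive = maximum activity change from -70% to -50%; inactive = maximum activity change above -50%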;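 also: thallium influx rate constant from kinetic fluorescence after stimulation buffer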
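Thallium flux via FluxOr fluorescence (Red40 quencher, 45 min loading) in U2OS cells virally expressing the KCNH2 3.1 isoform (1.77 x 10^8 /mL virus, overnight at 37 C). Rate constants from 2-min kinetic reads post-stimulation, normalised to positive and negative controls.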
Hits are given with their value. The list is not random: actives were taken first. Their share in the collection is about 2%. Rule as the data show it, unless noted: active = activity change below about -65%; inconclusive = mostly about -30% to -63%; inactive = weaker than that.

`Cc1ccn2c(Nc3ccc4c(c3)OCO4)c(-c3ccccn3)nc2c1` gave Six1-Eya2 inh -87.9, CtBP-E1A inh -80.8, JMJD2E inh inactive, hERG WT inh inactive and KCNH2 3.1 block inactive.
For C/C(=N/NC(=O)CNC(=O)c1ccccn1)c1ccccc1 the results were Six1-Eya2 inh inactive, JMJD2E inh inactive and KCNH2 3.1 block inactive.
Screening COc1ccc(Oc2ncccc2NC(=O)c2cccc(C)c2C)cc1 returned Six1-Eya2 inh inactive, CtBP-E1A inh inactive, JMJD2E inh inactive, hERG WT inh inactive and KCNH2 3.1 block inactive.
For CC(=O)OCCCn1c(C)[n+](C)c2cc(Cl)c(Cl)cc21 the results were Six1-Eya2 inh inactive, JMJD2E inh inconclusive, hERG WT inh inactive and KCNH2 3.1 block inactive.
`COC(=O)c1ccc(/C=C(\C#N)c2ccccn2)cc1` gave Six1-Eya2 inh inactive, CtBP-E1A inh inactive, JMJD2E inh inconclusive, hERG WT inh inactive and KCNH2 3.1 block inactive.
For CC1(c2nnc(-c3ccc(Cl)cc3)o2)CC(c2ccc(Cl)cc2)=NO1 (stereo not given) the results were Six1-Eya2 inh inactive, CtBP-E1A inh inactive, JMJD2E inh inactive, hERG WT inh inactive and KCNH2 3.1 block -162.
For COc1ccc(/C=N/NS(=O)(=O)c2ccccc2)cc1OS(=O)(=O)c1ccccc1 the results were Six1-Eya2 inh inactive, CtBP-E1A inh inactive, JMJD2E inh inactive, hERG WT inh inactive and KCNH2 3.1 block inactive.
Cc1oc2c(O)c(O)ccc2c(=O)c1-c1ccccc1 was read as Six1-Eya2 inh inactive, CtBP-E1A inh inactive, JMJD2E inh 13µM, hERG WT inh inactive and KCNH2 3.1 block inactive.
CC1CCCN(S(=O)(=O)c2ccc3c(c2)c(=O)nc2ccc(Cl)cn23)C1 (stereo not given) was read as Six1-Eya2 inh inactive, CtBP-E1A inh inactive, hERG WT inh inactive and KCNH2 3.1 block inactive.
COc1cc(C(=O)NC(=S)Nc2ccc(NC(=O)c3ccco3)cc2)cc(OC)c1OC was read as Six1-Eya2 inh inactive, CtBP-E1A inh inactive, JMJD2E inh inactive, hERG WT inh inactive and KCNH2 3.1 block -83.
Cc1ccc(NCc2ccc(O)c3ncccc23)cc1C was read as Six1-Eya2 inh -69, CtBP-E1A inh -80, JMJD2E inh inactive, hERG WT inh inactive and KCNH2 3.1 block inactive.
For COC(=O)C1=C(C(=O)OC)SC(=C2C(=S)C(C)(C)N(C(=O)C3CC3)c3ccccc32)S1 the results were Six1-Eya2 inh -76.9, CtBP-E1A inh -80.4, JMJD2E inh inactive, hERG WT inh inactive and KCNH2 3.1 block inactive.
Screening Cc1ncc(C[n+]2csc(CCOC(=O)CC34CC5CC(CC(C5)C3)C4)c2C)c(N)n1 returned Six1-Eya2 inh inactive, CtBP-E1A inh inactive, JMJD2E inh inactive, hERG WT inh inactive and KCNH2 3.1 block -127.
Screening Cc1oc2c(O)c(O)ccc2c(=O)c1-c1ccc(Cl)cc1 returned Six1-Eya2 inh inactive, CtBP-E1A inh inactive, hERG WT inh inactive and KCNH2 3.1 block inactive.
O=C1C=C(c2ccc3ncccc3c2)C[C@@H](c2ccc(F)cc2)C1 was read as Six1-Eya2 inh inactive, hERG WT inh inactive and KCNH2 3.1 block inactive.
For N=c1n(CCN2CCCC2)c2ccccc2n1CC(O)c1ccc(Cl)c(Cl)c1 (stereo not given) the results were Six1-Eya2 inh inactive, JMJD2E inh inactive and KCNH2 3.1 block -84.
`COc1cc2c(cc1OC)C1CCN3C(=O)CCC3N1CC2` (stereo not given) gave Six1-Eya2 inh inactive, CtBP-E1A inh inactive, hERG WT inh inactive and KCNH2 3.1 block inactive.
CN(c1ccccc1)S(=O)(=O)c1cccc(C(=O)NCCc2ccc(O)c(O)c2)c1 was read as Six1-Eya2 inh inactive, CtBP-E1A inh inactive, JMJD2E inh 14.1µM, hERG WT inh inactive and KCNH2 3.1 block inactive.
Screening Cc1cc(C)n(-c2nc(-c3ccc(Cl)c(Cl)c3)cs2)n1 returned Six1-Eya2 inh inactive, CtBP-E1A inh inactive, JMJD2E inh inactive, hERG WT inh -124.9 and KCNH2 3.1 block inactive.
Screening O=C(Nc1ccc2nc3n(c(=O)c2c1)CCCC3)c1cccc([N+](=O)[O-])c1 returned Six1-Eya2 inh -66, CtBP-E1A inh inactive, JMJD2E inh inactive, hERG WT inh inactive and KCNH2 3.1 block inactive.
Screening O=C(COC(=O)c1oc2ccccc2c1COc1ccccc1)NCCN1C(=O)CSC1=O returned Six1-Eya2 inh inactive, CtBP-E1A inh inactive, JMJD2E inh inactive, hERG WT inh inactive and KCNH2 3.1 block inactive.
CC(=NNC(=S)N1CCCCC1)c1ccccn1 was read as Six1-Eya2 inh -86.8, CtBP-E1A inh inactive, hERG WT inh inactive and KCNH2 3.1 block inactive.
For Cc1nc2sccn2c(=O)c1CCN1CCC(=C(c2ccc(F)cc2)c2ccc(F)cc2)CC1 the results were Six1-Eya2 inh inconclusive, CtBP-E1A inh inactive, JMJD2E inh inactive, hERG WT inh -149 and KCNH2 3.1 block -114.
For CC(C1SC(=S)NC1=O)C1SC(=S)NC1=O (stereo not given) the results were Six1-Eya2 inh -83, CtBP-E1A inh -73, hERG WT inh inactive and KCNH2 3.1 block inactive.
For OC(CN1C2=NCCN2c2ccccc21)c1ccc(Br)cc1 (stereo not given) the results were Six1-Eya2 inh inactive, CtBP-E1A inh inactive, JMJD2E inh inactive, hERG WT inh inactive and KCNH2 3.1 block -72.9.
`COc1ccc(CN2CCNC(=O)C2CC(=O)NC2CCCCC2)c(OC)c1` (stereo not given) gave Six1-Eya2 inh inactive, CtBP-E1A inh inactive and hERG WT inh inactive.
CCOC(=O)/C(=N\Nc1ccc(C(C)=O)cc1)c1csc(Nc2ccccc2)n1 was read as Six1-Eya2 inh inactive, CtBP-E1A inh inactive, JMJD2E inh inactive, hERG WT inh inactive and KCNH2 3.1 block inactive.
For N#CC(C#N)=Cc1ccc(OC(=O)c2ccccn2)cc1 the results were Six1-Eya2 inh -68, CtBP-E1A inh inconclusive, JMJD2E inh 18µM, hERG WT inh inactive and KCNH2 3.1 block inactive.
`COc1ccc2ccc3c(c2c1)N=C[C@]1(O3)N(C)c2ccccc2C1(C)C` gave Six1-Eya2 inh inactive, CtBP-E1A inh inactive, JMJD2E inh 11.2µM, hERG WT inh inactive and KCNH2 3.1 block inactive.
`CN1CC[n+]2c(CN3C(=O)c4ccccc4C3=O)csc21` gave Six1-Eya2 inh inactive, CtBP-E1A inh inactive, JMJD2E inh inactive, hERG WT inh inactive and KCNH2 3.1 block inactive.
COc1cc(C(=O)Nc2cccc(C(C)=O)c2)cc(OC)c1OC was read as Six1-Eya2 inh inactive, CtBP-E1A inh inactive, JMJD2E inh inactive, hERG WT inh inactive and KCNH2 3.1 block inactive.
For COc1ccc(-n2nc([N+](=O)[O-])c(=NCCC3=CCCCC3)n2O)cc1 the results were Six1-Eya2 inh -69.6, CtBP-E1A inh inconclusive, JMJD2E inh inactive, hERG WT inh inactive and KCNH2 3.1 block inactive.
Screening CC(C)N(C(=O)CSc1nc2c([nH]1)c(=O)n(C)c(=O)n2C)c1ccccc1 returned Six1-Eya2 inh inactive, CtBP-E1A inh inactive, JMJD2E inh inactive, hERG WT inh inactive and KCNH2 3.1 block inactive.

Compound activity: PubChem BioAssay, National Center for Advancing Translational Sciences (NCATS)
